Assay results from PubChem BioAssay.
Values joined by “and” are separate entries in the source; they are usually repeats but may differ in a detail not shown here. Equal entries are not always repeated. Records with an inconclusive call do not appear. Active and inactive are the calls of the source.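 Rule for the calls, unless noted: active = normalized viability below 100% at a tested concentration; inactive = the rest.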

Key:
[1] = viability loss in pontine glioma line – cell-based, SU-DIPG-XXV, MIPE5.0, CellTiter-Glo, qHTS, dose response (AID 1347065; cut-off not given, nearly all actives have AC50 up to about 26 µM;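 note: cells exposed to compound for 48 hours before ATP readout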); settings: CellTiter-Glo ATP luminescence
[2] = JHH-DIPG-1 glioma cell viability, MIPE5.0 library, CellTiter-Glo luminescence, qHTS (AID 1347067; cut-off not given, nearly all actives have AC50 up to about 26 µM;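 note: cells exposed to compound for 48 hours before readout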); settings: JHH-DIPG-1 glioma viability, CellTiter-Glo ATP luminescence
[3] = growth inhibition of DIPG cells – cell-based, MIPE5.0 library, qHTS (AID 1347068; cut-off not given, nearly all actives have IC50 up to about 30 µM); settings: SU-DIPG-XXV viability
[4] = chitosan synthesis blockers in C. neoformans – flow cytometry, Cibacron Brilliant Red staining (AID 1347148; call rule not given here;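 note: compound exposure lasted three days at 37 degrees C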); settings: Cryptococcus neoformans chitosan, stronger effect = lower value; at 10 µM unless noted
[5] = blockers of cellular phospholipid synthesis – cell-based, LOPAC library, screen 4, primary screen (AID 1347384; call rule not given here); settings: animal cells, phospholipid biosynthesis inhibition screen; at 10 µM
[6] = MELAS cybrid and Rieske KO viability enhancers – cell-based, MELAS cybrids, Rieske KO mouse fibroblasts, CellTiter-Glo, primary screen (AID 1508586;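 active = mean z-score across replicates of 1.96 or higher in either the MELAS or the Rieske mutant cell line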;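 note: z relative to plate mean and SD of compound and empty wells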); settings: low glucose
[7] = drug combination growth inhibition, ovarian cancer – cell-based, oncology-focused library, rucaparib conditional, profiling panel (AID 1508598); settings: patient-derived ovarian cancer cells, CellTiter-Glo viability, 144 h, stronger effect = lower value
[8] = target: Mitogen-activated protein kinase 7 (Homo sapiens) (UniProt Q13164); assay: Gal4-ERK5 driven luciferase induction – cell-based, HTS, primary screen (AID 1508626;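 active = luciferase signal above three times the same-plate solvent-only control wells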;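 note: luciferase driven by Gal4-ERK5 fusion binding five Gal4 sites before minimal TATA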); settings: HeLa Gal4-ERK5 transactivation, 18 h, at 5 µM, stronger effect = higher value
Sequence of Mitogen-activated protein kinase 7 (Homo sapiens) (Q13164 whole entry, looked up, the tested form may be a part): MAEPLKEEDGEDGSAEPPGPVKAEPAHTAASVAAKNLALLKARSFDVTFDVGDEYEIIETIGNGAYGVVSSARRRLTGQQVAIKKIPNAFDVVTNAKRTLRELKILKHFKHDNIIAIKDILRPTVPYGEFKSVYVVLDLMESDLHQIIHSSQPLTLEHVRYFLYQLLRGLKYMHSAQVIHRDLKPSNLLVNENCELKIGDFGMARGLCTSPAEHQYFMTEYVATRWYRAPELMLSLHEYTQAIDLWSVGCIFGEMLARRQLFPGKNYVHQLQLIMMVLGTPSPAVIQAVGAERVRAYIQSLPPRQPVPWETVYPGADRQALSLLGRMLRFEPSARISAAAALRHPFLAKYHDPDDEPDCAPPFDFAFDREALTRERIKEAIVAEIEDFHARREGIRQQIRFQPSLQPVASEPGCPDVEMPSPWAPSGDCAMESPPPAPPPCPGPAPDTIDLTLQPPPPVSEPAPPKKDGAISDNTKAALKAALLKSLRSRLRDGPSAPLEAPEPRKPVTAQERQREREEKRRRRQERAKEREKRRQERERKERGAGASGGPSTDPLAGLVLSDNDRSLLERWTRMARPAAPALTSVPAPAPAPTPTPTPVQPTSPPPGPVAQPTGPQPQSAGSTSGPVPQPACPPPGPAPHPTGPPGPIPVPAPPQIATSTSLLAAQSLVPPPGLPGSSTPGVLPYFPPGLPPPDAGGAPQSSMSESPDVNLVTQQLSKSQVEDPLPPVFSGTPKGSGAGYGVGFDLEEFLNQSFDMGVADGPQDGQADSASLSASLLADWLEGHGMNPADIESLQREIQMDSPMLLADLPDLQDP

[9] = galactose survival enhancers in mitochondrial complex I cybrids – cell-based, galactose medium, ATP luminescence, primary screen (AID 1645843;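 active = z-score of at least 1.8 in each of two replicates, scored against plate mean and spread of sample wells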;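 note: positive z means more ATP and so rescue of galactose-driven cybrid death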); settings: complex I mutant cybrid cells, 72 h, stronger effect = higher value
[10] = growth inhibition, single agent or in combination, cell-based, chromothripsis tumors, cisplatin or BGB combos (AID 1671449; in the data active = inhibition above about 80%;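 note: cells exposed for 96 hours; 0% = vehicle DMSO and 100% = killing by high DMSO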); settings: LFS_MB_P medulloblastoma cells
[11] = growth inhibition, single agent and combos, cell-based, chromothripsis tumors, cisplatin or BGB combos (AID 1671450; in the data active = inhibition above about 80%;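 note: cells exposed to compound for four days; 0% = vehicle DMSO and 100% = cell killing by high DMSO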); settings: HDN33 neuroblastoma cells, stronger effect = higher value
[12] = growth inhibition, single agents and combos, ICB984, cell-based, cisplatin or BGB combos, synergistic combos for chromothripsis tumors (AID 1671451; call rule not given here;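 note: cells exposed for 96 hours before readout; 0% = vehicle DMSO and 100% = killing by high DMSO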); settings: ICB984 medulloblastoma cells, drug combinations, stronger effect = higher value
[13] = growth inhibition, single agents and combos, LFS_MB_1R, cell-based, cisplatin or BGB combos, synergistic combos for chromothripsis tumors (AID 1671452; in the data active = inhibition above about 80%;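 note: cells exposed for 96 hours before readout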); settings: LFS_MB_1R medulloblastoma cells, stronger effect = higher value
[14] = growth inhibition, single agents and combos, HTB85, cell-based, BGB or cisplatin IC20 combos, synergistic combos for chromothripsis tumors (AID 1671453; in the data active = inhibition above about 80%;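 note: cells exposed for 96 hours before readout; 0% = vehicle DMSO and 100% = high DMSO killing control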); settings: HTB85 osteosarcoma cells, drug combinations, stronger effect = higher value
[15] = growth inhibition, single agents and combos, CRL2098, cell-based, BGB or cisplatin IC20 combos, synergistic combos for chromothripsis tumors (AID 1671454; in the data active = inhibition above about 80%;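 note: cells exposed for 96 h before readout; 0% = vehicle DMSO and 100% = killing by high DMSO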); settings: CRL2098 osteosarcoma cells, drug combinations, stronger effect = higher value
[16] = growth inhibition, single agents and combos, HD-MB03, cell-based, BGB or cisplatin IC20 combos, synergistic combos for chromothripsis tumors (AID 1671455; in the data active = inhibition above about 83%;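 note: 0% = vehicle DMSO and 100% = high DMSO as cytotoxic control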); settings: HD-MB03 medulloblastoma cells, stronger effect = higher value
[17] = measured here: combination with BGB IC40, at 0.05 µM

With `O=c1c(O)c(-c2ccc(O)c(O)c2)oc2cc(O)cc(O)c12` the outcome [1] was “inactive”, the outcome [2] was “inactive” and the outcome [3] was “inactive”. The fold fluorescence [4] was 2.95 [at 165.4 µM] (active), the outcome [5] was “inactive” and the z-score ([6]; MELAS cybrid survival, CellTiter-Glo 48 h, stronger effect = higher value) was -0.4 (inactive) and -0.42 (inactive). For the same compound, the z-score ([6]; Rieske KO mouse fibroblast survival, CellTiter-Glo 72 h) was -1.01 and 0.378, the viability ([7]; at 0.000305 µM, OCI-C5x cells, with rucaparib 10 µM, 100% = cells with rucaparib alone) was 118% (inactive) and the viability ([7]; at 0.000305 µM, OCI-C5x cells, without rucaparib) was 113% (inactive). For the same compound, the viability ([7]; at 0.000305 µM, OCI-P5x cells, with rucaparib 20 µM, 100% = cells with rucaparib alone) was 92% (active), the viability ([7]; at 0.000305 µM, OCI-P5x cells, without rucaparib) was 92.3% (active) and the viability ([7]; at 0.00122 µM, OCI-C5x cells, with rucaparib 10 µM, 100% = cells with rucaparib alone) was 122% (inactive). For the same compound, the viability ([7]; at 0.00122 µM, OCI-C5x cells, without rucaparib) was 119% (inactive), the viability ([7]; at 0.00122 µM, OCI-P5x cells, with rucaparib 20 µM, 100% = cells with rucaparib alone) was 97.3% (active) and the viability ([7]; at 0.00122 µM, OCI-P5x cells, without rucaparib) was 102% (inactive). The viability ([7]; at 0.00488 µM, OCI-C5x cells, with rucaparib 10 µM, 100% = cells with rucaparib alone) was 117% (inactive), the viability ([7]; at 0.00488 µM, OCI-C5x cells, without rucaparib) was 129% (inactive) and the viability ([7]; at 0.00488 µM, OCI-P5x cells, with rucaparib 20 µM, 100% = cells with rucaparib alone) was 104% (inactive). For the same compound, the viability ([7]; at 0.00488 µM, OCI-P5x cells, without rucaparib) was 105% (inactive), the viability ([7]; at 0.0195 µM, OCI-C5x cells, with rucaparib 10 µM, 100% = cells with rucaparib alone) was 127% (inactive) and the viability ([7]; at 0.0195 µM, OCI-C5x cells, without rucaparib) was 125% (inactive). For the same compound, the viability ([7]; at 0.0195 µM, OCI-P5x cells, with rucaparib 20 µM, 100% = cells with rucaparib alone) was 105% (inactive), the viability ([7]; at 0.0195 µM, OCI-P5x cells, without rucaparib) was 105% (inactive) and the viability ([7]; at 0.0781 µM, OCI-C5x cells, with rucaparib 10 µM, 100% = cells with rucaparib alone) was 114% (inactive). The viability ([7]; at 0.0781 µM, OCI-C5x cells, without rucaparib) was 125% (inactive), the viability ([7]; at 0.0781 µM, OCI-P5x cells, with rucaparib 20 µM, 100% = cells with rucaparib alone) was 105% (inactive) and the viability ([7]; at 0.0781 µM, OCI-P5x cells, without rucaparib) was 109% (inactive). The viability ([7]; at 0.313 µM, OCI-C5x cells, with rucaparib 10 µM, 100% = cells with rucaparib alone) was 111% (inactive), the viability ([7]; at 0.313 µM, OCI-C5x cells, without rucaparib) was 127% (inactive) and the viability ([7]; at 0.313 µM, OCI-P5x cells, with rucaparib 20 µM, 100% = cells with rucaparib alone) was 101% (inactive). For the same compound, the viability ([7]; at 0.313 µM, OCI-P5x cells, without rucaparib) was 112% (inactive), the viability ([7]; at 1.25 µM, OCI-C5x cells, with rucaparib 10 µM, 100% = cells with rucaparib alone) was 111% (inactive) and the viability ([7]; at 1.25 µM, OCI-C5x cells, without rucaparib) was 125% (inactive). For the same compound, the viability ([7]; at 1.25 µM, OCI-P5x cells, with rucaparib 20 µM, 100% = cells with rucaparib alone) was 103% (inactive), the viability ([7]; at 1.25 µM, OCI-P5x cells, without rucaparib) was 107% (inactive) and the viability ([7]; at 5 µM, OCI-C5x cells, with rucaparib 10 µM, 100% = cells with rucaparib alone) was 109% (inactive). The viability ([7]; at 5 µM, OCI-C5x cells, without rucaparib) was 120% (inactive), the viability ([7]; at 5 µM, OCI-P5x cells, with rucaparib 20 µM, 100% = cells with rucaparib alone) was 90.4% (active) and the viability ([7]; at 5 µM, OCI-P5x cells, without rucaparib) was 107% (inactive). The luciferase signal [8] was 72 AU (inactive), the z-score [9] was -0.695 (inactive) and -0.855 (inactive) and the inhibition ([10]; at 0.5 µM, stronger effect = higher value) was -5.93% (inactive). The inhibition ([10]; measured here: combination with BGB IC20, at 0.005 µM) was 17%, the inhibition ([10]; measured here: combination with BGB IC40, at 0.005 µM) was 13.5% and the inhibition [10, 17] was 25.1%. It also gave an inhibition ([10]; measured here: combination with cisplatin, at 0.5 µM, stronger effect = higher value) of -24.2%, an inhibition ([10]; measured here: combination with cisplatin, at 5 µM, stronger effect = higher value) of 20.2% and an inhibition ([11]; BGB combo, at 5 µM) of -9.66%. For the same compound, the inhibition ([11]; at 0.5 µM) was -7.52% (inactive), the inhibition ([11]; cisplatin combo, at 5 µM) was 10.5% and the inhibition ([11]; measured here: with BGB IC20 combination, at 0.5 µM) was -21.2%. The inhibition ([11]; measured here: with cisplatin IC20 combination, at 0.5 µM) was 12.4%, the inhibition ([11]; single agent, at 5 µM) was -15.2% and the inhibition ([12]; BGB IC20 combo, at 0.005 µM) was 14%. For the same compound, the inhibition ([12]; BGB IC40 combo, at 0.005 µM) was -3.66%, the inhibition ([12]; BGB IC40 combo, at 0.05 µM) was -21.1% and the inhibition ([12]; at 0.5 µM) was 2.09% (inactive). The inhibition ([12]; cisplatin combo, at 0.05 µM) was -21.1%, the inhibition ([12]; cisplatin combo, at 0.5 µM) was -0.46% and the inhibition ([12]; cisplatin combo, at 5 µM) was -2.17%. The inhibition ([12]; measured here: 5 uM single agent, at 5 µM) was 2.61%, the inhibition ([13]; at 0.5 µM) was -24.6% (inactive) and the inhibition [13, 17] was 7.65%. For the same compound, the inhibition ([13]; measured here: combination with cisplatin, at 0.5 µM) was -39%, the inhibition ([13]; measured here: combination with cisplatin, at 5 µM) was -2.19% and the inhibition ([14]; at 0.5 µM) was -16.3% (inactive). For the same compound, the inhibition ([14]; measured here: with BGB IC20, at 0.5 µM) was -21.8%, the inhibition ([14]; measured here: with BGB IC20, at 5 µM) was -1.29% and the inhibition ([14]; measured here: with cisplatin IC20, at 0.5 µM) was -33.8%. The inhibition ([14]; measured here: with cisplatin IC20, at 5 µM) was -25%, the inhibition ([14]; single agent, at 5 µM) was -18.2% and the inhibition ([15]; at 0.5 µM) was -28.1% (inactive). The inhibition ([15]; measured here: combination with BGB at IC20, at 0.5 µM) was -37.5%, the inhibition ([15]; measured here: combination with cisplatin at IC20, at 0.5 µM) was -36.5% and the inhibition ([16]; at 0.5 µM) was -8.42% (inactive). It also gave an inhibition ([16]; measured here: combo with BGB at IC20, at 0.5 µM) of -5.54% and an inhibition ([16]; measured here: combo with cisplatin at IC20, at 0.5 µM) of -14%.
